Reference: the supplement of paper PMC13380429
Unmarked numbers belong to inactive results.

Tested on: Vero E6 infected with SARS-CoV-2
Assay: inhibition of SARS-CoV-2 cytopathic effect; higher = more antiviral protection, active = above 15
Conditions: 48 h

Structure (SMILES)	inhibition of SARS-CoV-2 cytopathic effect (1 nM) [%]	inhibition of SARS-CoV-2 cytopathic effect (8.33 nM) [%]	inhibition of SARS-CoV-2 cytopathic effect (100 nM) [%]	inhibition of SARS-CoV-2 cytopathic effect (833.33 nM)	inhibition of SARS-CoV-2 cytopathic effect (10000 nM)
Cc1cc(C)nc(SCC(=O)Nc2ncc(Cc3cccc4ccccc34)s2)n1	0.9	-1.68	1.78	0.63%	2.48%
Cc1ccccc1C(=O)c1ccc(Nc2ccc(Br)cc2N)cc1Cl	1.98	1.13	-4.39	-0.22%	3.01%
C=CCN1CC[C@]23CCCC[C@H]2[C@H]1Cc1ccc(O)cc13 [levallorphan]	-1.28	0.72	-1.34	-1.26%	-3.54%
NC(=O)OCCCc1ccccc1 [phenprobamate]	0.89	0.93	-0.42	-2.45%	-2.7%
CC1(C)OC(=O)C(OCC2CC2)=C1c1ccc(S(C)(=O)=O)cc1 [firocoxib]	-1.63	-1.5	0.34	0.04%	-1.02%
NC(=O)c1nc(Nc2ccccc2)sc1NC(=O)C1CCCCC1	1.69	3.22	-0.11	-8.95%	-4.1%
Cc1noc2c1-c1ccccc1C(c1ccc(Cl)cc1)=N[C@H]2CC(N)=O	-3.02	0.61	-3.13	0.14%	-11.1%
O=C1NC(=O)C(c2ccccc2[N+](=O)[O-])=C1Nc1ccc(O)c(Cl)c1	-2.14	-1.36	-2.09	1.29%	6.31%
O[C@@H]1CCCC[C@H]1N1CCC(c2ccccc2)CC1 (racemic) [vesamicol]	0.17	1.74	0.78	1.42%	1.14%
CSc1ccc2c(c1)[C@H](N1CCN(C)CC1)Cc1ccccc1S2 (racemic) [metitepine]	0.91	0.58	-0.78	-2.3%	16.2% (active)
C[C@H](N)[C@H](O)c1cccc(O)c1 [metaraminol]	5.57	5.04	2.34	1.83%	1.14%
CC(C)(C)c1ccc(CN(Cc2cccc(OCC(=O)O)c2)S(=O)(=O)c2cccnc2)cc1 [evatanepag]	-1.15	-0.63	-1.94	-1.15%	-2.53%
Cc1ccc(-n2nc(C(C)(C)C)cc2NC(=O)NCc2cc(F)ccc2Oc2ccc3c(cnn3CCO)c2)cc1 [pexmetinib]	-0.97	-3.1	0.01	5.81%	3.62%
C[Se]C[C@H](N)C(=O)O [Se-methylselenocysteine]	2.05	1.18	0.23	0.93%	1.8%
CC1(c2ccccc2)OC(C(=O)O)=CC1=O (stereo not given) [acifran]	0.88	4.17	2.12	-3.24%	2.64%
COc1cc(OC)c(/C=C2/C(=O)Nc3ccccc32)c(OC)c1	2.03	1.86	2.55	1.29%	-1.88%
CC(C)c1nc(CN(C)C(=O)N[C@H](C(=O)N[C@@H](Cc2ccccc2)C[C@H](O)[C@H](Cc2ccccc2)NC(=O)OCc2cncs2)C(C)C)cs1 [ritonavir]	0.04	0.25	-0.08	3.37%	0.85%
CN1Cc2ccccc2[C@@H]2c3cccc4[nH]cc(c34)C[C@H]21	0.05	0.93	-1.06	0.95%	2.21%
C[C@@H]1COC(Nc2ccc3ncnc(Nc4ccc(OCc5nccs5)c(Cl)c4)c3c2)=N1	2.68	1.86	-0.65	-3.55%	-4.19%
O=C(CCCl)NCCc1ccccc1 [fenaclon]	4.5	-2.28	0.58	-1.53%	-1.25%
C[C@H](Nc1cc(-c2cnn(C)c2)cc(Nc2cnccn2)n1)c1ccc(F)cc1	1.93	1.68	2.86	-4.39%	-8.8%

Structure (SMILES)	inhibition of SARS-CoV-2 cytopathic effect (1 nM) [%]	inhibition of SARS-CoV-2 cytopathic effect (8.33 nM) [%]	inhibition of SARS-CoV-2 cytopathic effect (100 nM) [%]	inhibition of SARS-CoV-2 cytopathic effect (833.33 nM)	inhibition of SARS-CoV-2 cytopathic effect (10000 nM)
CCCCc1cc2ccccc2c(OCCN(C)C)n1 [dimethisoquin]	0.87	1.84	-0.28	0.5%	-2.53%
CC(C)(O)CC(=O)NCCn1ccc2ncnc(Nc3ccc(Oc4cccc(C(F)(F)F)c4)c(Cl)c3)c21	4.78	7.81	3.51	-7.39%	-14.1%
NC(=S)N/N=C/c1ncccc1N [triapine]	2.87	-0.48	4.4	3.25%	-6.06%
O=[N+]([O-])c1nccn1CC(O)CN1CCCCC1 (stereo not given) [pimonidazole]	0.08	0.87	1.45	2.08%	-0.59%
O=C(Nc1ccc([N+](=O)[O-])cc1Cl)c1cc(Cl)ccc1O [niclosamide]	-0.87	-2.63	0.39	11.4%	4.29%
C[C@@H](C1=C(CCN(C)C)Cc2ccccc21)c1ccccn1 (racemic) [dimetindene]	-0.06	0.69	0.085	1.68%	1.16%
CCNC(=O)C#Cc1ccc2c(C(=Nc3ccc(CN(C)C)cc3)c3ccccc3)c(O)[nH]c2c1	0.51	-0.81	-4.45	-15.2%	-20.6%
C[C@]12CC/C(=N\OCCN)C[C@@H]1C(=O)C[C@@H]1[C@@H]2CC[C@]2(C)C(=O)CC[C@@H]12 [istaroxime]	2.17	-1.67	1.45	3.86%	6.93%
O=C(NCc1ccccc1)OCCO [buramate]	-3.11	-3.15	-10.9	1.79%	0.54%
OC[C@H]1O[C@H](O[C@H]2[C@H](O)[C@@H](O)[C@H](O)O[C@@H]2CO)[C@H](O)[C@@H](O)[C@@H]1O [D-(+)-maltose]	-1.05	-1.49	-0.09	-1.17%	-3.27%
O=C(Cc1ccc(-c2ccc(OCCN3CCOCC3)cc2)cn1)NCc1ccccc1	-1.67	0.24	-3.29	-1.51%	-1.44%
CCc1ccc(C(=O)C(C)CN2CCCCC2)cc1 (stereo not given) [eperisone]	0.14	2.24	3.36	4.7%	2.77%
FC(F)(F)c1cccc(C2=CCN(CCc3ccc4ccccc4c3)CC2)c1 [xaliproden]	-0.86	-1.4	1.4	0.49%	0.49%
O=C1NCC2(CCN(CCc3ccccc3)CC2)O1 [fenspiride]	-2.77	-1.55	2.18	0.71%	0.43%
C[C@@H]1C[C@@H]([C@H](O)CC2CC(=O)NC(=O)C2)C(=O)[C@@H](C)C1 [cycloheximide]	2.12	2.86	6.34	27.6% (active)	17.4% (active)
O=C(Nc1ccccc1-c1cn2c(CN3CCNCC3)csc2n1)c1cnc2ccccc2n1	0.17	1.58	-0.07	-3.31%	-26.2%
CCN1CCN(C(=O)N[C@@H](C(=O)N[C@@H]2C(=O)N3C(C(=O)O)=C(CSc4nnnn4C)CS[C@H]23)c2ccc(O)cc2)C(=O)C1=O [cefoperazone]	-0.37	-0.65	0.99	3.89%	2.57%
CCN(CC)CCCCC1CCN(CC(=O)N2c3ccccc3C(=O)Nc3cccnc32)CC1	-0.6	0.18	-0.52	-1.51%	-4.44%
CCOC(CN1CCN(CC(C)C(=O)c2ccccc2)CC1)c1ccccc1 (stereo not given) [eprazinone]	-5.33	-3.53	-2.2	1.64%	0.89%
Cc1ccc(Cl)c(Nc2ccccc2C(=O)O)c1Cl [meclofenamic-acid]	-0.6	1.04	-1.96	0.39%	-1.58%
